The supplement of paper PMC11732987, “Enantioselective OTUD7B fragment discovery through chemoproteomics screening and high-throughput optimisation” (Communications Chemistry, 2025)

Key:
Experiment in all cases: log2 ratio of Biotin-Ahx-Ub-VS probe labelling (fragment/DMSO); higher = less target engagement (more negative = stronger competition), active = hit call of the paper (q ≤ 0.05, log2 ratio ≤ -1)
Conditions in all cases: compound concentration: 200 uM; treatment time: 3 h
[1] = target: T1, USP19 (UniProt O94966)
T1 sequence (whole entry): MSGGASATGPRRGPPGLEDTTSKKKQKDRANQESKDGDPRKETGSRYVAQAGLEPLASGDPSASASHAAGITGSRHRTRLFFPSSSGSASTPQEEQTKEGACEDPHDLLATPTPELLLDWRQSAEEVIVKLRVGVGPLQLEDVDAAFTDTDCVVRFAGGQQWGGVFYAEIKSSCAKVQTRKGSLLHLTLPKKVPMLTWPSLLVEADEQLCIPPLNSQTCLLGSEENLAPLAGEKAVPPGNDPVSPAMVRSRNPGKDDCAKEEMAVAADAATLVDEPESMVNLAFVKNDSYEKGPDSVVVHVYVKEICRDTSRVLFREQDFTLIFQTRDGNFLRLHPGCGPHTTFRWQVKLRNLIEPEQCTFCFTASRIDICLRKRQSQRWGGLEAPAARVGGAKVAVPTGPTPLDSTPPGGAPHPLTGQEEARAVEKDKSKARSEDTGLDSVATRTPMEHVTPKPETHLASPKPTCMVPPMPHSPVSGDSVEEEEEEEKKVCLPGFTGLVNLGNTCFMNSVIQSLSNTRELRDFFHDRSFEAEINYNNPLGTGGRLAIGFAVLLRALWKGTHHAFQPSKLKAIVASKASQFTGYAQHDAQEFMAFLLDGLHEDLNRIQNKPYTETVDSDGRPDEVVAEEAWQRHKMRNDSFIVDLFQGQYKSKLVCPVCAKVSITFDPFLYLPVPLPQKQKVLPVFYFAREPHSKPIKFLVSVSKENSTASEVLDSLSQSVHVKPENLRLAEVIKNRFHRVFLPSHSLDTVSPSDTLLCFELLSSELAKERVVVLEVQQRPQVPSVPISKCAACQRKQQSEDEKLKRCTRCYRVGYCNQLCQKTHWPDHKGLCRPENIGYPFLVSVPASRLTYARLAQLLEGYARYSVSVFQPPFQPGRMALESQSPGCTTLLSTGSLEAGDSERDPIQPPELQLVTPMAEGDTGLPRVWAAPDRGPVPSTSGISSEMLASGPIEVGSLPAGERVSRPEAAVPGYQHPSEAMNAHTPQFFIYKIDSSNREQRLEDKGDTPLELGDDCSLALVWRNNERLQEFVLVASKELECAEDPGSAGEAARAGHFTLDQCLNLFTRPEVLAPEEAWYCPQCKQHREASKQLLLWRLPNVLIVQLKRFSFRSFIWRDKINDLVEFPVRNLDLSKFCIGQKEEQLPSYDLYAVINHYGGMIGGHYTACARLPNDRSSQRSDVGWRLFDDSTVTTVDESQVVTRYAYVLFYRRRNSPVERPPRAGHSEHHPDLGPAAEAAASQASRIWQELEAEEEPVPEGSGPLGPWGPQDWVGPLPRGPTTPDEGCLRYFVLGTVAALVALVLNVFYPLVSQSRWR
Outline: (§1)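 In triplicate, 495 µg of HEK293T lysate per sample was incubated with fragment at 200 µM or vehicle for 3 h. Biotin-Ahx-Ub-VS was then added to 0.5 µM final for 1 h, and labelled DUBs were captured with NeutrAvidin, digested with LysC and trypsin, and measured by diaPASEF LC-MS/MS. Data are average log2 fragment/vehicle ratios by unpaired t-test from global-median-normalised Spectronaut label-free quantities, restricted to proteins with ≥2 unique peptides.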

[2] = target: T2, USP22 (UniProt Q9UPT9)
T2 sequence (whole entry): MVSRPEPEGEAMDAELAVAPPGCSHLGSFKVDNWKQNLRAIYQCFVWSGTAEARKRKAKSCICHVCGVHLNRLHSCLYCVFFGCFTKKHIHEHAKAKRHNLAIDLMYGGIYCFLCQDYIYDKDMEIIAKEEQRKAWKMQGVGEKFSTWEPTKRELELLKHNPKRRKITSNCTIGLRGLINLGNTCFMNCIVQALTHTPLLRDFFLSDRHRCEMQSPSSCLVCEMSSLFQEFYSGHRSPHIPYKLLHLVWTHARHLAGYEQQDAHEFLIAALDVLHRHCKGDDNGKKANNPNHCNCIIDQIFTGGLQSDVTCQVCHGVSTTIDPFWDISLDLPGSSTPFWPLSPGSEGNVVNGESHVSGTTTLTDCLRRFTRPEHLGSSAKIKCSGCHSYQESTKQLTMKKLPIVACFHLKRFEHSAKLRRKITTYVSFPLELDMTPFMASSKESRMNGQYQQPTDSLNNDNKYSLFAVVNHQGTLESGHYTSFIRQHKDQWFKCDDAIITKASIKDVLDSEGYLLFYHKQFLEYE
Outline: as §1

[3] = target: USP24 (UniProt Q9UPU5)
Outline: as §1

[4] = target: T3, USP25 (UniProt Q9UHP3)
T3 sequence (whole entry): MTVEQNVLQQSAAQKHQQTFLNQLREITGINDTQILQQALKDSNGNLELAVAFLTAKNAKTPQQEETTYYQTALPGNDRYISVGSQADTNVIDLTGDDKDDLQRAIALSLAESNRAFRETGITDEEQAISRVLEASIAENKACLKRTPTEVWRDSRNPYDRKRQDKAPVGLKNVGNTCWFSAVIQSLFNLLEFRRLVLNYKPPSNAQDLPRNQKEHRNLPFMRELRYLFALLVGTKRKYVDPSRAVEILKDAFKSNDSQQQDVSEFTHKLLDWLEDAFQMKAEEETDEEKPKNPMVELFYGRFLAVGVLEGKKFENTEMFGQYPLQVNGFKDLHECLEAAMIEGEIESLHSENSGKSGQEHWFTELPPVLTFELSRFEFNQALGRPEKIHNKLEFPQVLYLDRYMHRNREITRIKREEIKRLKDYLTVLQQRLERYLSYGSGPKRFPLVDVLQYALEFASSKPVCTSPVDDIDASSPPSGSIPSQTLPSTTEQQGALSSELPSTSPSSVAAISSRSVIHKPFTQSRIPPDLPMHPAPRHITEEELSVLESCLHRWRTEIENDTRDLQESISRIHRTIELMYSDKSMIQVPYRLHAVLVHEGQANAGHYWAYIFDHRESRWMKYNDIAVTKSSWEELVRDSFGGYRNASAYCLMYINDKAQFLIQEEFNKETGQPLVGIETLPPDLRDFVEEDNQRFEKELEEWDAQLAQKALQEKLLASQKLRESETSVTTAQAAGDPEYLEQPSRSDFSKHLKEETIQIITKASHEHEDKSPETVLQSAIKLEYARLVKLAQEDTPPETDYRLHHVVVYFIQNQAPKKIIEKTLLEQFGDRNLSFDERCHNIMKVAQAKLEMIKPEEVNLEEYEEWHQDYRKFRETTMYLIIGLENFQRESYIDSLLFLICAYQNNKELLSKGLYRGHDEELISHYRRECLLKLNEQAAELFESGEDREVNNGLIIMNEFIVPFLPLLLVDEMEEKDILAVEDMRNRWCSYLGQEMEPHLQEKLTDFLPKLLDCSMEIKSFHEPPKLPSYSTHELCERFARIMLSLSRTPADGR
Outline: as §1

[5] = target: T4, USP28 (UniProt Q96RU2)
T4 sequence (whole entry): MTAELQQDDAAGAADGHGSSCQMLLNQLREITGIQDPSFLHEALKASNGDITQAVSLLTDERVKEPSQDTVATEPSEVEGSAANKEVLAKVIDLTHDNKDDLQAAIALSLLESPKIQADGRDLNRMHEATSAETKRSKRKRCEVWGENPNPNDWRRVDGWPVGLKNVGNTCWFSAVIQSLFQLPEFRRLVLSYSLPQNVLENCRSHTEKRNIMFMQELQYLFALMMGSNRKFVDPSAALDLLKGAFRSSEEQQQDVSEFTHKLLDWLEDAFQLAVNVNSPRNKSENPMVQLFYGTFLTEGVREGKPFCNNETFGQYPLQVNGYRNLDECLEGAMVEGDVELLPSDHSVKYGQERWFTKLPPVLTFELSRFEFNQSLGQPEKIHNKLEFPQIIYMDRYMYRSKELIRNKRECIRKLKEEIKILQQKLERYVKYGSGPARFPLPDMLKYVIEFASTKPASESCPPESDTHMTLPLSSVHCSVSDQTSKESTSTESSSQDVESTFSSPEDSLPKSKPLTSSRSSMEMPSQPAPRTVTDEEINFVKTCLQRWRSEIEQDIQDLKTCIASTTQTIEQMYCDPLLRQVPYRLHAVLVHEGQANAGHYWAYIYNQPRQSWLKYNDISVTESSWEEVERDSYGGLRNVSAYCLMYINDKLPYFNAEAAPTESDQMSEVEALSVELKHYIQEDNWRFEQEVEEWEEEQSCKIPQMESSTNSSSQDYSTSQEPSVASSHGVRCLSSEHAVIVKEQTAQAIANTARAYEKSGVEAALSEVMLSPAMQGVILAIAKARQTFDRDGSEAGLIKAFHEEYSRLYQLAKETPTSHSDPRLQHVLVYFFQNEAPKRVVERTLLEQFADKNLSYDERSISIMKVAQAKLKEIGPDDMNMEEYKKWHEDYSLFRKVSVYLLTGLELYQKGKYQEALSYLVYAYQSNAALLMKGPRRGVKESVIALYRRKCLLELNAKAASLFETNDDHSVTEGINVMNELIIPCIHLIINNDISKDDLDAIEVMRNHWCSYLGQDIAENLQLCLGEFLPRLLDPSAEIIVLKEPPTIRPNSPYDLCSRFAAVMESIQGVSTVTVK
Outline: as §1

Measured: log2 ratio of Biotin-Ahx-Ub-VS probe labelling

Sequence of USP24 (Q9UPU5 whole entry): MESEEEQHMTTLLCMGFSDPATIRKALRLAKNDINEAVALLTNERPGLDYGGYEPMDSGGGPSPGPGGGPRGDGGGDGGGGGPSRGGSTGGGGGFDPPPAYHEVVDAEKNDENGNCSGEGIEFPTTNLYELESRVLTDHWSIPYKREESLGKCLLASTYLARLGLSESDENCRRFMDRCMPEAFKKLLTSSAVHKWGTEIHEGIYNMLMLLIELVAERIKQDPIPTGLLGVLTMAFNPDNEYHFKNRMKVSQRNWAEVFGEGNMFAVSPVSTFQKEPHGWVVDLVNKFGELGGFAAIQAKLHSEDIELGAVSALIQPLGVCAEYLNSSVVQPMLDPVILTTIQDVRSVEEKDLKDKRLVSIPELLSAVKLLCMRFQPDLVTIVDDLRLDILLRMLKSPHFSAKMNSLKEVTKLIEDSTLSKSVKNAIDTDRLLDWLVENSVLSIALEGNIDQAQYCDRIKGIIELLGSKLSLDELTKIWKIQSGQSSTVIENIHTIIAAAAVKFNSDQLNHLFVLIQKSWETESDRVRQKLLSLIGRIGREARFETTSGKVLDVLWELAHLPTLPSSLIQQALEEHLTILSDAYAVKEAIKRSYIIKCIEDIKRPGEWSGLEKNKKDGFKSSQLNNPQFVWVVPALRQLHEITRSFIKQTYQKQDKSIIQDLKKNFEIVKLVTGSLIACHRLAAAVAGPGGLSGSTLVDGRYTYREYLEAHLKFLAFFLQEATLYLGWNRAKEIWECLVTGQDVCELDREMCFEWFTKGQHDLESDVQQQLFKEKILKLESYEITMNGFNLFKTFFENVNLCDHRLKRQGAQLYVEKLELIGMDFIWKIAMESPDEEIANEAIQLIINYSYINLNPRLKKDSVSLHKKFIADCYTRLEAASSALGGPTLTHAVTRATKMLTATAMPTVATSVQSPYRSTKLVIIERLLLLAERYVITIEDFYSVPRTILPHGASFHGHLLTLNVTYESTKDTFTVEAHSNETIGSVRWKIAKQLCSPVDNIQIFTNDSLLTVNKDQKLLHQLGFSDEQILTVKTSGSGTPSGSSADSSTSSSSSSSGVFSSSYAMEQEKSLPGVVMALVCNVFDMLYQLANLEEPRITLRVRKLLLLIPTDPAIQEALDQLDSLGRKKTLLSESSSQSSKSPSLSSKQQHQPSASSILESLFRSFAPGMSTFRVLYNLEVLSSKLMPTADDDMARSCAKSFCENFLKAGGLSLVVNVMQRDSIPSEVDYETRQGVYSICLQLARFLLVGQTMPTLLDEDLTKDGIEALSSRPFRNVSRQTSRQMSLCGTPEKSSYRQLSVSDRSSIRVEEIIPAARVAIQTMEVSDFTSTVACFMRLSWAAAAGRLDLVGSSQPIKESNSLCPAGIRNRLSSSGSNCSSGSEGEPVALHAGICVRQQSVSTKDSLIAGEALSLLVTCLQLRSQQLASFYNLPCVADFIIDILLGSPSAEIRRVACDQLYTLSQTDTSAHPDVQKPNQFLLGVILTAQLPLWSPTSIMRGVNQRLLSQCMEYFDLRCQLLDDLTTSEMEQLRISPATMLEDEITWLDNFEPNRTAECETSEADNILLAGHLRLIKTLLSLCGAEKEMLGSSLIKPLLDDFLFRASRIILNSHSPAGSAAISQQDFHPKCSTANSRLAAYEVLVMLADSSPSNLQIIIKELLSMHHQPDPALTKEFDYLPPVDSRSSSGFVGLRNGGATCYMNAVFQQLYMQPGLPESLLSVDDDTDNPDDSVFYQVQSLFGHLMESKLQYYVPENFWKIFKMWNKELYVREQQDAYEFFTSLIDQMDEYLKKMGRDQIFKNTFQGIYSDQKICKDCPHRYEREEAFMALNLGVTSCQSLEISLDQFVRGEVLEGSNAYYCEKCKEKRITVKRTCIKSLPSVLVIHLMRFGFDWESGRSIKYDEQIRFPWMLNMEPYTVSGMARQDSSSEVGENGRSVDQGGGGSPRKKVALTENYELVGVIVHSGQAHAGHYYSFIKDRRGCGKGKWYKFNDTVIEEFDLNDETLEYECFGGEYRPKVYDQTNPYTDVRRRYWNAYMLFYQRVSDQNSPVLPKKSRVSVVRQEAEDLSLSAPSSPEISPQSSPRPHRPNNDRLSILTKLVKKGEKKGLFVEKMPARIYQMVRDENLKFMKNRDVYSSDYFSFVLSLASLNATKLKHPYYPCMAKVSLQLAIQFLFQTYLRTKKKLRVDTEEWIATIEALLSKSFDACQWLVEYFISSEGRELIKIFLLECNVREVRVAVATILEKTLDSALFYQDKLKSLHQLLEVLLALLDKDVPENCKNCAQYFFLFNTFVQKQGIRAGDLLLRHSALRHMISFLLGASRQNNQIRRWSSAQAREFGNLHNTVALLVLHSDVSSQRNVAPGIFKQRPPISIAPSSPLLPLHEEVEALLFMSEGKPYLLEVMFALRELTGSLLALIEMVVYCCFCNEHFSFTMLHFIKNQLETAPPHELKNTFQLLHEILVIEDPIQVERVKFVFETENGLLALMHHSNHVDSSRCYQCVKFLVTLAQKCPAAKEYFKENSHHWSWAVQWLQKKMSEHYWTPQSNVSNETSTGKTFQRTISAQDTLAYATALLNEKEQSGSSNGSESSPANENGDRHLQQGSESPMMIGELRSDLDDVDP

Cc1ccc(N(C(=O)CCl)C2C=CS(=O)(=O)C2)cc1 (stereo not given)
inactive: [1] 0.0392 | [2] 0.0416 | [3] -0.681 | [4] 0.0868 | [5] -0.13
